# Results taken from PubChem BioAssay (NCI).
# This is part of a sample that, as a whole, favours compounds with a hit. Of some 79,000 tested, about 15% had one in any assay. A number with no mark means an inactive call. The source made the active and inactive calls. No stated cut-off is given here; in the data, active means growth inhibition above about 70%; inactive means the rest.
# Columns and labels:
# [1] = NCI Yeast Anticancer Drug Screen. Data for the rad50 strain (AID 155);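 further: 0% = growth of vehicle-only cultures of the same strain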; settings: S. cerevisiae rad50 strain growth inhibition, active compounds read high
# Procedure, shortened: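 Yeast carrying a defined DNA repair defect were exposed to test compounds, and growth was compared with vehicle-treated controls to give percent inhibition.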
# [2] = NCI Yeast Anticancer Drug Screen. Data for the mec2-1 strain (AID 157); settings: S. cerevisiae mec2-1 strain, active compounds read high
# Procedure, shortened: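 Yeast mec2-1 mutant treated with compound. Readout: growth inhibition vs vehicle controls.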
# [3] = NCI Yeast Anticancer Drug Screen. Data for the sgs1 mgt1 strain (AID 161);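 further: 0% = growth of cultures given vehicle only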; settings: S. cerevisiae sgs1 mgt1 strain, active compounds read high
# Procedure, shortened: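 Test agents were incubated with a DNA-repair-mutant yeast strain. Growth was then read and compared against vehicle-treated controls.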
# [4] = NCI Yeast Anticancer Drug Screen. Data for the cln2 rad14 strain (AID 165);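 further: 0% = growth equal to vehicle treated cultures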; settings: S. cerevisiae cln2 rad14 strain, active compounds read high
# Procedure, shortened: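 cln2 rad14 yeast strain; compound exposure; growth inhibition read vs vehicle controls.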
# [5] = NCI Yeast Anticancer Drug Screen. Data for the bub3 strain (AID 167); settings: S. cerevisiae bub3 mutant strain, active compounds read high
# Procedure, shortened: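 Compounds were applied to a genetically altered yeast strain carrying a cell-cycle control defect. Growth inhibition was scored against vehicle-treated controls.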
# [6] = NCI Yeast Anticancer Drug Screen. Data for the mlh1 rad18 strain (AID 175); settings: S. cerevisiae mlh1 rad18 strain growth inhibition, active compounds read high
# Procedure, shortened: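 Yeast w/ defined DNA-repair lesions; compound exposure; growth vs vehicle controls → % inhibition.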
# [7] = at 5.0 µM (retest, dose inferred, filed as 0.5)
# [8] = at 50.0 µM (retest, dose inferred, filed as 5.0)
SMILES,"growth inhibition [1, 7] [%]","growth inhibition [1, 8]",growth inhibition ([1]; at 50.0 µM),"growth inhibition [2, 7] [%]","growth inhibition [2, 8]",growth inhibition ([2]; at 50.0 µM),"growth inhibition [3, 7] [%]","growth inhibition [3, 8]",growth inhibition ([3]; at 50.0 µM),"growth inhibition [4, 7] [%]","growth inhibition [4, 8]",growth inhibition ([4]; at 50.0 µM),"growth inhibition [5, 7] [%]","growth inhibition [5, 8]",growth inhibition ([5]; at 50.0 µM),"growth inhibition [6, 7] [%]","growth inhibition [6, 8]",growth inhibition ([6]; at 50.0 µM)
CCCC(=S)N1CCOCC1,-1,-2%,-23.9%,-1,1%,-4.05%,-1,-1%,-3.95%,-10,-4%,33.2%,-1,-1%,12.4%,-2,-3%,26.6%
N#Cc1sc2c(c1OC(=O)c1ccc(Cl)cc1)c(=O)n(-c1ccccc1)c(=S)n2-c1ccccc1,-4,-16%,1.5%,5,-24%,2.4%,-3,0%,-0.45%,5,6%,34.5%,-3,2%,4.95%,-2,1%,-7.35%
CCCC(C)OC(=O)Nc1cccc(Cl)c1 (stereo not given),-15,3%,98.4% (active),-4,-7%,98.2% (active),-2,-10%,98.9% (active),-29,-1%,97.9% (active),-21,1%,97.5% (active),-20,16%,97.6% (active)
COc1cccc(C=O)c1O,6,75% (active),74.6% (active),-3,21%,1.05%,1,29%,17.5%,1,23%,-23.5%,-6,0%,-9.35%,1,66%,62.5%
Cc1ccccc1N=NC(C(=O)c1ccccc1)C(=O)c1ccccc1,7,94% (active),93.2% (active),-14,96% (active),94% (active),15,93% (active),92.2% (active),3,95% (active),90% (active),5,97% (active),92.8% (active),-8,97% (active),91.8% (active)
Cn1sc2ccccc2c1=S,-112,98% (active),99.6% (active),-39,99% (active),99.8% (active),-47,99% (active),99.7% (active),-78,98% (active),99.5% (active),-49,98% (active),99.5% (active),-95,98% (active),99.7% (active)
CC/C(=N\OC(=O)Nc1ccccc1)c1ccc(OC(=O)Nc2ccccc2)cc1,4,22%,60.5%,-7,58%,55%,2,46%,76.8% (active),-4,7%,49.6%,1,48%,33.1%,2,24%,76.1% (active)
O=Cc1[nH]c(=S)[nH]c(=O)c1Cc1cccc2ccccc12,-8,96% (active),97.9% (active),-3,98% (active),97.8% (active),11,99% (active),98.8% (active),0,98% (active),91.8% (active),-19,98% (active),98% (active),-3,98% (active),98.9% (active)
O=C1c2ccc(O)cc2C(=O)c2c1ccc(O)c2O,28,97% (active),76% (active),26,95% (active),67.3%,46,96% (active),83% (active),9,73% (active),41.3%,37,94% (active),76.9% (active),45,97% (active),77.4% (active)
CCOC(=O)C(NC(=O)c1ccccc1)[CH](c1ccc(OC)cc1)[Sn]([c]1ccccc1)([c]1ccccc1)[c]1ccccc1 (stereo not given),65,89% (active),77.7% (active),37,91% (active),75.2% (active),38,88% (active),79.2% (active),26,48%,54.5%,44,94% (active),79% (active),64,86% (active),69.1%
